The values that follow come from the supplement of paper PMC3342239.

Molecules are shown by their SMILES. Counter-ions that a name gives are not always drawn.

This test deals with Saccharomyces cerevisiae. Description: fraction of cells in G1 phase (DNA content, flow cytometry); higher = more cells with unreplicated DNA (G1 delay). Conditions: temperature: 30 C, YPD. The method, boiled down: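 S. cerevisiae in YPD at 30°C was dosed with library drugs, using a final 20 µg/ml for sensitized JTY2953 diluted 1∶200 from overnight and fixed at 6–7 h, or dosing dividing JTY2953 (fixed at 6 h) and BY4741 (fixed at 4.33 h). Ethanol-fixed, SYTOX Green-stained cells were read by flow cytometry (10,000 events). The G1 fraction is taken as the Dean-Jett-Fox G1 peak area divided by the G1 and G2/M areas combined.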

The mark [1] stands for this setting: JTY2953 pdr5 snq2 (sensitized), drug added to: actively dividing cells, 6 h.
Setting [2] is: JTY2953 pdr5 snq2 (sensitized), drug added to: cultures diluted from stationary phase, 6-7 h.
Setting [3] is: BY4741 PDR5+ SNQ2+, drug added to: actively dividing cells, 4.33 h.

Take `CCCCc1oc2ccccc2c1C(=O)c1cc(I)c(OCCN(CC)CC)c(I)c1` [Amiodarone] (30.9922 µM): the “fraction of cells in G1 phase” value is, setting by setting: under setting [1], 0.388; under setting [2], 0.868.

On to `C[C@@H]1CN(c2c(F)c(N)c3c(=O)c(C(=O)O)cn(C4CC4)c3c2F)C[C@H](C)N1` [Sparfloxacin] (50.9672 µM), for which the “fraction of cells in G1 phase” value runs as follows: under setting [3], 0.46; under setting [2], 0.366.

On to `CC(C(O)c1ccc(O)cc1)N1CCC(Cc2ccccc2)CC1` (configuration not stated) [Ifenprodil] (61.4525 µM), for which the “fraction of cells in G1 phase” value came out at 0.41 under setting [3], 0.694 under setting [1] and 0.61 under setting [2].

Regarding `CCC(C)(C)C(=O)O[C@H]1C[C@@H](C)C=C2C=C[C@H](C)[C@H](CC[C@@H]3C[C@@H](O)CC(=O)O3)[C@H]21` [Simvastatin] (47.7808 µM), the “fraction of cells in G1 phase” value reads like this: under setting [1], 0.354; under setting [2], 0.879.

Consider `OCCN1CCN(CCCN2c3ccccc3Sc3ccc(C(F)(F)F)cc32)CC1` [Fluphenazine 2HCl] (45.711 µM), for which the “fraction of cells in G1 phase” value stood at 0.327 under setting [1] and 0.862 under setting [2].

On to `CC1=C(/C=C/C(C)=C/C=C/C(C)=C/C(=O)Nc2ccc(O)cc2)C(C)(C)CCC1` [Fenretinide] (51.0779 µM), for which the “fraction of cells in G1 phase” value by setting is: under setting [3], 0.462; under setting [1], 0.681; under setting [2], 0.604.

Turning to `Clc1ccc(C(Cn2ccnc2)OCc2csc3c(Cl)cccc23)c(Cl)c1` (configuration not stated) [Sertaconazole] (45.6852 µM), the “fraction of cells in G1 phase” value came to 0.3 under setting [1] and 0.869 under setting [2].

On to `CNCCC(Oc1ccc(C(F)(F)F)cc1)c1ccccc1` (configuration not stated) [Fluoxetine HCl] (64.655 µM), for which the “fraction of cells in G1 phase” value turned out to be 0.43 under setting [3] and 0.17 under setting [2].

With `CCCCCCCCCCCCCCCCOP(=O)([O-])OCC[N+](C)(C)C` [Miltefosine] (49.0703 µM), the “fraction of cells in G1 phase” value reads like this: under setting [1], 0.596; under setting [2], 0.858.

As for `CSc1ccc2c(c1)N(CCC1CCCCN1C)c1ccccc1S2` (configuration not stated) [Thioridazine HCl] (53.969 µM), the “fraction of cells in G1 phase” value is 0.469 under setting [1] and 0.729 under setting [2].
